Among the data in PubChem BioAssay (Tox21) are Potency and outcome values, retold here.

“And” between values parts separate entries of the source, which are not always exact repeats. Equal values may be shown once. Records with an inconclusive call do not appear. A structure can be active in one record and inactive in another. The source made the active and inactive calls. Unless noted, the call rests on the fitted dose curve; in most records, active means well fitted curve in the direction sought with a large enough effect in the repeat runs; inconclusive means weak or mixed curves; inactive means no such curve, though single readings can be large; an effect the other way counts as inactive or inconclusive.

A short description of assay [1]: qHTS assay to identify small molecule agonists of the vitamin D receptor (VDR) signaling pathway - cell viability counter screen (AID 743224). Further: nearly all actives have a fitted effect of over 50% in size. Further: potency means the concentration at half of the fitted maximal effect. The gist of the method:
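VDR-bla cells, 4 h after plating, exposed to compounds for 16 h at 37C; viability then read in the same wells as CellTiter-Glo luminescence after 30 min at room temperature, following the bla FRET read.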

Assay [2] can be described thus: qHTS assay to identify small molecule antagonists of the vitamin D receptor (VDR) signaling pathway - cell viability counter screen (AID 743225). Further: nearly all actives have a fitted effect of over 50% in size. The gist of the method:
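Same-well multiplex: following 16 h treatment of HEK 293T cells carrying a UAS-driven beta-lactamase reporter with compound and agonist (3 nM final), and a 2 h FRET substrate step, CellTiter-Glo was added and luminescence read after 30 min.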

Assay [3] can be described thus: qHTS assay to identify small molecule agonists of the NFkB signaling pathway (AID 1159509; active means well fitted curve in the direction sought with a large enough effect in the signal ratio in the repeat runs, not every such curve was filed as active; the % refers to the signal ratio; further: series mostly up to about 61 µM). The gist of the method: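 ME-180 NFkB-bla, 2,000 cells/well, overnight plating; cpd pinned in DMSO, 5 h 37 C; B/G FRET substrate 1.5 h RT; ex 405, em 460/530 nm.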
Assay [4] can be described thus: qHTS assay to identify small molecule agonists of the NFkB signaling pathway - cell viability counter screen (AID 1159515; calls by dose curve; further: series mostly up to about 61 µM; nearly all actives have a fitted effect of over 55% in size). In a few lines: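 NFkB-bla ME-180 cells, 2,000/well, plated overnight at 37 C; compound added for 5 hr at 37 C. Viability read in the same wells as the bla reporter, by CellTiter-Glo luminescence after 30 min at room temperature.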
A short description of assay [5]: qHTS assay to identify small molecule agonists of the endoplasmic reticulum stress response signaling pathway (AID 1159516; active means well fitted activation curve with a large enough effect in the signal ratio in the repeat runs, not every such curve was filed as active; the % refers to the signal ratio). The gist of the method: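 CellSensor ESRE-bla HeLa cells, 1,500 per well, plated overnight, then exposed to compounds for 5 hr at 37 C. Beta-lactamase reporter read with LiveBLAzer B/G FRET substrate after 2 hr at room temperature, 405 nm excitation, 460 and 530 nm emission.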

A short description of assay [6]: qHTS assay to identify small molecule agonists of the endoplasmic reticulum stress response signaling pathway - cell viability counter screen (AID 1159517; calls by dose curve;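 further: HeLa cells carrying an ER stress response element beta-lactamase reporter; series mostly up to about 61 µM; nearly all actives have a fitted effect of over 50% in size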). In a few lines: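 ESRE-bla HeLa cells, 1,500 per well, seeded overnight then treated with compounds for 5 hr at 37 C. After the beta-lactamase read, viability in the same wells is measured by CellTiter-Glo luminescence after 30 min at room temperature.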

Assay [7] is described as follows: qHTS assay to identify small molecule antagonists of the retinoid-related orphan receptor gamma (ROR-gamma) signaling pathway - cell viability counter screen (AID 1159520). Further: nearly all actives have a fitted effect of over 50% in size. The gist of the method: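 Tet-on ROR gamma CHO cells were given compounds for 2 hr, then doxycycline hyclate at 1 uM final, and incubated 16 hr at 37 C. Viability was measured as ATP content by CellTiter-Glo luminescence.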

For assay [8], the target named is Nuclear receptor ROR-gamma (Homo sapiens) (UniProt P51449). The experiment in a line: qHTS assay to identify small molecule antagonists of the retinoid-related orphan receptor gamma (ROR-gamma) signaling pathway (AID 1159521). The gist of the method:
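Inducible-expression reporter assay: doxycycline (1 uM final) switched on RORγ in CHO cells bearing a ROR response element-luciferase construct, with test compounds present from 2 h beforehand. Decreased luminescence after 16 h defined antagonist activity.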

Assay [9] is described as follows: qHTS assay to identify small molecule agonists of the AP-1 signaling pathway - cell viability counter screen (AID 1159525; calls by dose curve; further: nearly all actives have a fitted effect of over 55% in size). In a few lines: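 AP-1-bla ME-180 cells in Opti-MEM with 0.5% dialyzed FBS, compound exposure 5 h at 37 C in 15-point titration. Viability read in the same wells as ATP content by CellTiter-Glo luminescence, normalised to tetra-n-octylammonium bromide and DMSO controls.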

Assay [10] can be described thus: qHTS assay to identify small molecule agonists of the AP-1 signaling pathway (AID 1159526; calls by dose curve).
Assay [11] concerns the target Retinoic acid receptor RXR-alpha (Homo sapiens) (UniProt P19793). The experiment in a line: qHTS assay to identify small molecule agonists of the RXR signaling pathway (AID 1159527; calls by dose curve; further: nearly all actives have a fitted effect of over 35% in size; further: potency means the concentration at half of the fitted maximal effect). The gist of the method: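 Compounds in DMSO were added to RXR-alpha-UAS-bla HEK 293T cells kept in 2% charcoal-stripped serum, and incubated 16 hr at 37 C with 5% CO2. Reporter signal came from a 2 hr B/G FRET substrate step.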

A short description of assay [12]: qHTS assay to identify small molecule agonists of the RXR signaling pathway - cell viability counter screen (AID 1159529). The gist of the method:
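Counter screen: CellTiter-Glo luminescence. Cells: RXR-alpha-UAS-bla HEK 293T. Medium: 2% charcoal-stripped FBS. Treatment: 16 h, 37 C. Reagent incubation: 30 min, RT.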

Assay [13] in a line: qHTS assay to identify small molecule antagonists of the retinoid acid receptor (RAR) signaling pathway - cell viability counter screen (AID 1159551). Further: nearly all actives have a fitted effect of over 35% in size. In a few lines: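 C3RL4 RARE-luciferase cells, 1,000/well, incubated overnight, then dosed with compound plus 1 uM retinol (final). After 6 hr at 37 C, viability read by CellTiter-Glo ATP luminescence following 30 min at room temperature.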

Assay [14] is described as follows: qHTS assay to identify small molecule antagonists of the retinoic acid receptor (RAR) signaling pathway (AID 1159552; further: nearly all actives have a fitted effect of over 50% in size). In a few lines:
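Antagonism of retinol-induced RARE reporter activity was measured in C3RL4 cells. Exposure to compounds and 1 uM final retinol lasted 6 hr at 37 C, with luminescence as endpoint.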

Assay [15] can be described thus: qHTS assay to identify small molecule agonists of the retinoic acid receptor (RAR) signaling pathway (AID 1159553). Further: potency means the concentration at half of the fitted maximal effect. In a few lines:
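C3RL4 RARE-luciferase cells were seeded at 1,000/well and grown overnight at 37 C, then exposed to compounds for 6 hr at 37 C, 5% CO2. Luciferase reagent was added and luminescence was read after 30 min at room temperature.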

Retinoic acid receptor RXR-alpha (Homo sapiens), sequence (P19793 whole entry, looked up): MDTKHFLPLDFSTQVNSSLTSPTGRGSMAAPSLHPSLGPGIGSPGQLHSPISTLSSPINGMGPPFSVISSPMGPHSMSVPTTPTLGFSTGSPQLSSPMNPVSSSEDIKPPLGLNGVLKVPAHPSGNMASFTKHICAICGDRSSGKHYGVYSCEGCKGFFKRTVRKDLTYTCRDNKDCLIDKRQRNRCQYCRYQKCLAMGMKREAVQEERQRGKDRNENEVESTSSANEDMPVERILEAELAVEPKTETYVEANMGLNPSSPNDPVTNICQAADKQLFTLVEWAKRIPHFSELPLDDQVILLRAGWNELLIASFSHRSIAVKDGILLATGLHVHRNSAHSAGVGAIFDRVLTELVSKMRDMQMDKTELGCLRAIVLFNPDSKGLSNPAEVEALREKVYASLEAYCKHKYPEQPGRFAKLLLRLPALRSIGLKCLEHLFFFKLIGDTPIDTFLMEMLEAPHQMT

As to `O=C(O)Cc1ccccc1`, the Potency entry in assay [1], in assay [8], in [10], in assay [11], in assay [14] and in assay [15] was “inactive” each time. The outcome in assay [2], in assay [3], in assay [4], in [5], in assay [6] and in assay [7] was inactive. In addition, the molecule was called inactive in assay [9], in assay [12] and in assay [13].
Regarding `CNc1cnn(-c2cccc(C(F)(F)F)c2)c(=O)c1Cl`, the Potency result in assay [1], in assay [8], in assay [10], in [11] and in assay [14] was “inactive” in each case. Besides, the result in [2], in assay [3], in assay [4], in assay [5], in assay [6] and in assay [7] was inactive. Further, the call in assay [9], in [12] and in [13] was inactive. The Potency in assay [15] was 4.17 µM (active) and 5.45 µM (active).
For `OCc1ccco1`, the Potency entry in [1], in assay [8] and in assay [10] was “inactive” each time. For the same molecule, the molecule was classed as inactive in assay [2], in assay [3], in assay [4], in assay [5], in assay [6] and in assay [7]. The outcome in assay [9] and in [13] was inactive. In addition, the Potency result in assay [11] is “inactive and 5.49 µM (active)”.
`CCCCCCCCCCCCCCCCCC(=O)O`: the Potency entry in assay [1], in [10], in [11] and in [15] was “inactive” throughout. Besides, the molecule was classed as inactive in assay [2], in [3], in assay [4], in [5], in [6] and in assay [7]. Besides, the outcome in assay [9], in [12] and in assay [13] was inactive.
In the case of `CCOC(=O)CC(SP(=O)(OC)OC)C(=O)OCC` (stereo not given), the Potency entry in [1], in [8], in assay [10], in [11] and in assay [15] was “inactive” in each case. In addition, the call in [2], in assay [3], in assay [4], in assay [5], in [7] and in [9] was inactive. Also, the molecule was classed as inactive in assay [12] and in [13].
With `CN(C)C(=O)Cl`, the Potency result in assay [1], in assay [8], in assay [10], in assay [11] and in assay [15] was “inactive” each time. The molecule was classed as inactive in [2], in [3], in [4], in assay [5], in assay [6] and in assay [7]. The molecule was classed as inactive in assay [9] and in assay [13].
Regarding `N#CN=C(N)N`, the Potency entry in [1], in [8], in assay [10], in assay [11], in assay [14] and in [15] was “inactive” each time. Also, the result in assay [2], in [3], in [4], in assay [5], in assay [7] and in [9] was inactive. The molecule was classed as inactive in [12] and in assay [13].
Turning to `O=C(O)C(Br)Br`, the Potency entry in assay [1], in [8], in assay [10] and in [11] was “inactive” each time. The molecule was classed as inactive in [2], in assay [3], in [4], in assay [5], in [6] and in assay [7]. The molecule was classed as inactive in [9] and in assay [13].
Take `Oc1ccc(Cl)cc1`: the Potency result in [1], in assay [8], in assay [10], in [11] and in assay [15] was “inactive” throughout. Besides, the outcome in [2], in assay [3], in [4], in assay [5], in [6] and in assay [7] was inactive. The molecule was classed as inactive in [9] and in [13].
Consider `FC(F)(F)c1ccc(Cl)cc1`, for which the Potency result in assay [1], in [8], in assay [10], in assay [11] and in assay [15] was “inactive” each time. In addition, the molecule was called inactive in assay [2], in assay [3], in assay [4], in assay [5], in [6] and in assay [7]. In addition, the molecule was called inactive in assay [9] and in assay [13].
For `CCOP(=S)(OCC)Oc1cc(C)nc(C(C)C)n1`, the Potency entry in assay [1] is “inactive and 24.5 µM (active)”. Besides, the molecule was called inactive in assay [2], in [3], in assay [4], in assay [5], in [6] and in [7]. Further, the molecule was called inactive in assay [9] and in assay [13]. Further, the Potency result in assay [8], in assay [10] and in assay [11] was “inactive” throughout.
